Experimental data as given in PubChem BioAssay.
Activity calls are given as the source filed them.

Columns and labels:
[1] = molecular target: Albumin (Bos taurus) (UniProt P02769); test: compounds binding labelled BSA control protein – biochemical, small-molecule microarray, Alexa647 label, 635/667 nm fluorescence, artefact control for SMM control protein annotation, profiling panel (AID 1118); settings: BSA-A647 binding, fluorescence 635 nm, higher = more signal;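 note: score merges 667 nm emission intensity and signal-to-noise per printed compound spot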
Chain of Albumin (Bos taurus) (P02769 whole entry, looked up): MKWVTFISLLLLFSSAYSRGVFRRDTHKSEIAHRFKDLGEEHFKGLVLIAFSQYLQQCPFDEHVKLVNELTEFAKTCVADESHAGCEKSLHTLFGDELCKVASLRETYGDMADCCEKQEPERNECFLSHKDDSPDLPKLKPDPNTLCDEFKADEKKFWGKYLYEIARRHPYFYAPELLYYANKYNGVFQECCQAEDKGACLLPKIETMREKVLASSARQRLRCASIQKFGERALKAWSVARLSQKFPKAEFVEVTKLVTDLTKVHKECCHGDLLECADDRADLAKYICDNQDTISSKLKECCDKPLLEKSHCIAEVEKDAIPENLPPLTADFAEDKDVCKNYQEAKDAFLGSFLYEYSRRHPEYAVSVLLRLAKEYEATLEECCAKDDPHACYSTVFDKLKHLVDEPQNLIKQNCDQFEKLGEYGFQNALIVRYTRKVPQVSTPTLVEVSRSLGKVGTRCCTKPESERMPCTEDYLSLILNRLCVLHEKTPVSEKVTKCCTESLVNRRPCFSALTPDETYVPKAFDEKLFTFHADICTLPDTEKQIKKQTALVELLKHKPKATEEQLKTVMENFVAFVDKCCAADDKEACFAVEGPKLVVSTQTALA

[2] = probe aXIP binding to arrayed compounds – biochemical, NeuroSMM set, 635/667 nm fluorescence, primary screen (AID 1119); settings: small-molecule microarray, higher = more signal, called active from +8 up or from −8 down;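 note: probe is the protein aXip251-270 applied at 1 µg/mL to compound-printed slides; binding of probe to printed compounds measured as 667 nm fluorescence plus signal to noise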
[3] = probe aNOTCH3 binding on compound microarray – biochemical, small-molecule microarray, 635/667 nm fluorescence, primary screen (AID 1120); settings: higher = more signal;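 note: probe is a biotin-tagged antibody raised against NOTCH3 rather than NOTCH3 protein; score merges spot fluorescence near 667 nm with spot signal to noise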
[4] = probe aNOTCH2 binding on compound microarray – biochemical, small-molecule microarray, 635/667 nm fluorescence, primary screen (AID 1121); settings: higher = more signal;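 note: score merges feature fluorescence read at 667 nm with its signal to noise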
[5] = molecular target: Carbonic anhydrase 2 (Homo sapiens) (UniProt P00918); test: compounds binding carbonic anhydrase 2 – biochemical, small-molecule microarray, Alexa647-labelled CAII, profiling panel (AID 1122); settings: CAII-A647 binding fluorescence, higher = more signal
[6] = COS7 lysate on small-molecule microarray, probe aHis, 635 nm (AID 1123); settings: COS7 cell lysate, fluorescence, higher = more signal;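 note: z-score combines 667nm fluorescence intensity with signal-to-noise per printed compound spot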
[7] = probe aLAP1 signal on lysate-treated microarray – cell lysate, small-molecule microarray, COS7 lysate, primary screen (AID 1124); settings: probe aLAP1, fluorescence, higher = more signal;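 note: lysate comes from COS7 cells expressing LAP1 and is applied at 0.3 µg/mL; score merges spot fluorescence near 667 nm with signal-to-noise over triplicate slides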
[8] = tested on: Sam68 (KHDRBS1); test: compounds binding KHDRBS1 protein – biochemical, small-molecule microarray, 635 nm fluorescence, primary screen (AID 1125); settings: higher = more signal;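 note: score merges 667 nm channel intensity with signal to noise over triplicate slides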
[9] = tested on: Chordin-like protein 2 (CHRDL2); test: compounds binding chordin-like 2 – biochemical, small-molecule microarray, 635 nm fluorescence, primary screen (AID 1126); settings: fluorescence 635 nm, higher = more signal;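 note: printed compound slides probed with Chrdl2 protein at 4 µg/mL for 1 h at 4 C; score merges 667 nm emission intensity with signal to noise over three replicate slides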
[10] = molecular target: Concanavalin-A (Canavalia ensiformis) (UniProt P02866); test: compounds binding concanavalin A lectin – biochemical, small-molecule microarray, Alexa647 label, 635 nm, artefact control for SMM control protein annotation, primary screen (AID 1127); settings: ConA-A647 binding fluorescence, higher = more signal;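 note: z combines 667 nm emission intensity with signal-to-noise across three replicate slides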
Chain of Concanavalin-A (Canavalia ensiformis) (P02866 whole entry, looked up): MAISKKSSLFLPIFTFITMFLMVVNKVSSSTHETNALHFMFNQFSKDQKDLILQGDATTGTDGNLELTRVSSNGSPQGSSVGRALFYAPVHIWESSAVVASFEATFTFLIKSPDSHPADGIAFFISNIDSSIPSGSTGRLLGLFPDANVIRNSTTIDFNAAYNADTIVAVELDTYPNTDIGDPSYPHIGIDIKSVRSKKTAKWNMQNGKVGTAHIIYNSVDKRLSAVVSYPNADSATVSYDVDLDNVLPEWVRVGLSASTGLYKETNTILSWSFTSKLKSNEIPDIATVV

[11] = compounds binding Alexa647 anti-His antibody – biochemical, small-molecule microarray, 635 nm fluorescence, artefact control for SMM control protein annotation, primary screen (AID 1128); settings: higher = more signal;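 note: score merges feature fluorescence with signal-to-noise for each printed compound spot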
[12] = tested on: Human papillomavirus type 1a E7 protein (residues 1-88); test: HPV1a E7 small-molecule binders, primary screen, biochemical, small-molecule microarray, residues 1-88, 635 nm (AID 1129); settings: small-molecule microarray binding, fluorescence 635 nm; higher = more signal
[13] = molecular target: Focal adhesion kinase 1 (Homo sapiens) (UniProt Q05397); test: PTK2 protein binding on printed compound slides – biochemical, small-molecule microarray, 635/667 nm fluorescence, BSA, DTT, primary screen (AID 1130); settings: 635 nm fluorescence, higher = more signal;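 note: composite of spot emission at 667 nm and signal to noise over triplicate slides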
Chain of Focal adhesion kinase 1 (Homo sapiens) (Q05397 whole entry, looked up): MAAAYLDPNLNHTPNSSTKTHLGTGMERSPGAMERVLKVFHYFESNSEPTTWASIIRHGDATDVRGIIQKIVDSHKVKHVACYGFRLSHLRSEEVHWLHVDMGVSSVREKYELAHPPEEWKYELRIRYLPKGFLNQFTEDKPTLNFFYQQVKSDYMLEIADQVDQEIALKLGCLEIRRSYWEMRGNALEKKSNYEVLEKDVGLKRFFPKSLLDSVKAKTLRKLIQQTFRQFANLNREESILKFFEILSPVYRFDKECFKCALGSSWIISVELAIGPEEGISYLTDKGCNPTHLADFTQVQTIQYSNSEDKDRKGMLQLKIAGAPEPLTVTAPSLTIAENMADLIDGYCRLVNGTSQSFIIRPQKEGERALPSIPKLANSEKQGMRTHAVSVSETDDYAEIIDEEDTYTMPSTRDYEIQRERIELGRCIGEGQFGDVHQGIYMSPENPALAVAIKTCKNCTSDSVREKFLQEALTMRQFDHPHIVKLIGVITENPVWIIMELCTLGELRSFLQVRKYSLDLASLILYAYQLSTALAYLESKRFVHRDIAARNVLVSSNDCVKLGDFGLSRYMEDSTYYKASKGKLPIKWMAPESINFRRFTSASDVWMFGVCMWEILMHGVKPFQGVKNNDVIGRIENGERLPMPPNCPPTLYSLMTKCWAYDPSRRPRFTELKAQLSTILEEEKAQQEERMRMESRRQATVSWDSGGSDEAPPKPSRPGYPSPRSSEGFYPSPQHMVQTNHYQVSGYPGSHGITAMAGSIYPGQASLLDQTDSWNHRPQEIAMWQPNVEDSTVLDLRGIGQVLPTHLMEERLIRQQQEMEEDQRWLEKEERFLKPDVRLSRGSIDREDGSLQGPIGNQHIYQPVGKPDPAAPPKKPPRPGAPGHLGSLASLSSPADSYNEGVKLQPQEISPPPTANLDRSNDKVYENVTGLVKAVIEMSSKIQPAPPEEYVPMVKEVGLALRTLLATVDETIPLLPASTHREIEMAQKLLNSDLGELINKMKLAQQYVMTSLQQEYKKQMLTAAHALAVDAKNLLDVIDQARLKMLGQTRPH

[14] = tested on: Fibrinogen (Alexa647-labelled); test: Alexa647-fibrinogen binding to printed small molecules – biochemical, small-molecule microarray, 635/667 nm fluorescence, artefact control for SMM control-protein annotation, profiling panel (AID 1131); settings: fibrinogen-A647 binding fluorescence, higher = more signal;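 note: z-score merges 667 nm fluorescence with per-spot signal-to-noise over triplicate slides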
[15] = molecular target: Follistatin (Homo sapiens) (UniProt P19883); test: FST protein binding to printed compounds – biochemical, small-molecule microarray, 635/667 nm fluorescence, primary screen (AID 1132); settings: 635 nm fluorescence, higher = more signal
Chain of Follistatin (Homo sapiens) (P19883 whole entry, looked up): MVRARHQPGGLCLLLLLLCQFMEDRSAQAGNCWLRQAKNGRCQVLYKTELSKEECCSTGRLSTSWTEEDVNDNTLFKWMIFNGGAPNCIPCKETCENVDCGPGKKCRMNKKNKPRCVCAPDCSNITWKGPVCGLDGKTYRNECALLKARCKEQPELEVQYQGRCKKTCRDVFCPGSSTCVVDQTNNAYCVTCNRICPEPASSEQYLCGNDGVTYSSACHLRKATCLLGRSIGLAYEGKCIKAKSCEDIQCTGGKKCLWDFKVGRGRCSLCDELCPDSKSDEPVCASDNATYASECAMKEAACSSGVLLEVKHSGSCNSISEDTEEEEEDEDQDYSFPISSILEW

[16] = molecular target: Fibroblast growth factor 2 (Homo sapiens) (UniProt P09038); test: basic fibroblast growth factor binding to printed compounds – biochemical, small-molecule microarray, 635/667 nm fluorescence, primary screen (AID 1133); settings: FGF2, fluorescence 635/667, higher = more signal
Chain of Fibroblast growth factor 2 (Homo sapiens) (P09038 whole entry, looked up): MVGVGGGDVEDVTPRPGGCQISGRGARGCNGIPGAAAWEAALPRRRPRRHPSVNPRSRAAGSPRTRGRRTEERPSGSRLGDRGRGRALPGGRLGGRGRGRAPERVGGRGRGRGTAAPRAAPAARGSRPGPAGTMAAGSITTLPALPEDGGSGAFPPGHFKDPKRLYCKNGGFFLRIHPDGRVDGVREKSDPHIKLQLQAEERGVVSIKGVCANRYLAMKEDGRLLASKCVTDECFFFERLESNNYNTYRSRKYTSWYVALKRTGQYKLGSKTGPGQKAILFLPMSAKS

[17] = JC-1 mitochondrial potential readout, lung cancer cells – cell-based, A549, JC-1 fluorescence, basal, 24 h, 100 nL, profiling panel (AID 1138); settings: higher = more signal;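 note: A549 lung adenocarcinoma cells under basal conditions with no added stimulus; test concentration not given here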
[18] = tested on: Lefty1; test: Lefty1 protein binding to printed compounds – biochemical, small-molecule microarray, 635/667 nm fluorescence, primary screen (AID 1139); settings: fluorescence 635/667, higher = more signal
[19] = tested on: wheat germ agglutinin (Triticum aestivum), Alexa647-labelled; test: Alexa647-WGA lectin binding to printed small molecules – biochemical, small-molecule microarray, 635/667 nm fluorescence, artefact control for SMM control-protein annotation, profiling panel (AID 1140); settings: WGA-A647 binding, 635 nm fluorescence, higher = more signal;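 note: score merges 667 nm feature emission with signal to noise over triplicate slides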
[20] = molecular target: Luciferin 4-monooxygenase (Photinus pyralis) (UniProt P08659); test: inhibition of purified Photinus pyralis luciferase – biochemical, luminescence, purified enzyme, 2006 set, primary screen (AID 1141); settings: purified firefly luciferase, SteadyGlo luminescence, 30 min; higher = more signal, called active from +8 up or from −8 down;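 note: cell-free assay with purified firefly luciferase at 100 ng per well in PBS; test concentration not given here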
Chain of Luciferin 4-monooxygenase (Photinus pyralis) (P08659 whole entry, looked up): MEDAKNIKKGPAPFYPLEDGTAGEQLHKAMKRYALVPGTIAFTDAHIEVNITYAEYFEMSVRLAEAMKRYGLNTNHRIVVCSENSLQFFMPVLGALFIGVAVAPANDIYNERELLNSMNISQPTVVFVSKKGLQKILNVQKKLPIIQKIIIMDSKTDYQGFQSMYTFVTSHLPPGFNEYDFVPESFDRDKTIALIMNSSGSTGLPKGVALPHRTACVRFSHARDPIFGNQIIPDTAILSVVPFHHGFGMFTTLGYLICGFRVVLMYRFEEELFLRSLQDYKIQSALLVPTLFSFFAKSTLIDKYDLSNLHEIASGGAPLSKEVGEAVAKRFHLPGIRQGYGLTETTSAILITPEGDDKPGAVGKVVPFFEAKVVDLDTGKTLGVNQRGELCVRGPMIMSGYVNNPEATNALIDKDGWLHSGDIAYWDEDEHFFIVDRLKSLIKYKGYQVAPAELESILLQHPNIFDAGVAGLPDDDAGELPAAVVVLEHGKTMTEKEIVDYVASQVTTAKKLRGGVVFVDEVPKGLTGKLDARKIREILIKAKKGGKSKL

SMILES | composite z-score [1] | composite Z-score [2] | composite z-score [3] | composite z-score [4] | composite z-score [5] | composite z-score [6] | composite z-score [7] | composite z-score [8] | composite z-score [9] | composite z-score [10] | composite z-score [11] | composite z-score [12] | composite z-score [13] | composite z-score [14] | composite z-score [15] | composite z-score [16] | z-score [17] | composite z-score [18] | composite z-score [19] | z-score [20]
O=C(NC1CC1)[C@@H]1c2ccccc2C(=O)N(Cc2ccccc2Cl)[C@H]1c1ccc(CO)cc1 | -0.243 | 0.0965 (inactive) | 0.0765 | -0.0411 | 0.633 | 2.33 | 0.108 | 1.33 | 0.516 | 1.02 | 3.06 | 0.981 | 1.06 | 0.57 | 1.33 | 1.32 | 3.13 | 0.233 | 0.447 | -1.44 (inactive)
COc1cc2c(cc1O)C(c1cccs1)N(C)CC2 (stereo not given) | 0.393 | -0.0667 (inactive) | -0.28 | -0.182 | 0.311 | 0.0056 | -0.465 | -1.2 | -0.231 | -1.2 | -1 | -1.33 | 0.756 | -0.861 | -0.123 | -0.0571 | -0.278 | -0.574 | -1.05 | 0.146 (inactive)
[N-]=[N+]=Nc1ccccc1[C@@H]1OC(c2ccc(OCCCO)cc2)=N[C@]1(CCS(=O)(=O)c1ccccc1)C(N)=O | 0.935 | 0.185 (inactive) | 0.308 | 0.125 | 0.438 | 2.02 | 1.66 | 1.29 | -0.227 | 1.16 | 0.712 | 1.23 | 0.203 | 1.02 | 1.28 | 0.423 | -0.995 | -0.411 | 0.881 | -13.5 (active)
COc1ccc(/C=C/C=O)cc1 | -0.85 | -0.174 (inactive) | -0.0032 | -0.0468 | -0.206 | -0.513 | 0.0998 | -0.235 | 0.309 | -0.415 | 0.0874 | -0.238 | -0.0113 | -1.76 | 0.853 | 0.138 | 0.769 | 0.321 | -0.367 | -0.756 (inactive)
O=C1c2ccccc2[C@](Cc2ccccc2I)(C(=O)NCC(F)(F)F)[C@H](c2ccc(CO)cc2)N1Cc1ccccc1Cl | 0.83 | -0.228 (inactive) | 0.0445 | -0.0811 | 0.596 | 2.04 | 1.42 | 1.29 | -0.466 | 1.09 | -0.176 | 1.19 | 1.22 | 0.722 | 1.1 | 0.138 | 0.423 | 0.883 | 0.549 | 0.406 (inactive)
